MRP1 act: activators of MRP-1. H69AR cells + doxorubicin, viability rescue, CellTiter-Glo. viability increase, % at 10 µM. 0.61% of 140,000 active. AID 799;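 active = viability gain under doxorubicin at or above a set limit, the compound median plus 3 SD, cut at about 4.7% in these data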;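 also: MRP-1 overexpressing cells given doxorubicin 25 µM after compound pretreatment; 18-22 h compound pretreatment then 72 h with doxorubicin before readout; 0% = doxorubicin-only wells and 100% = vehicle-treated cells without doxorubicin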
GALR2 agonist: GALR2 (human) receptor agonism; O43603; GALR2-expressing cells, agonist activation read-out; activation, % (concentration not given with the values); 0.48% of 140,000 active; AID 803; in the data active = activation above about 5%, passing the limit was not always enough;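 also: 0% = vehicle buffer wells and 100% = reference agonist at full effect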
Target sequence (O43603 whole entry, looked up): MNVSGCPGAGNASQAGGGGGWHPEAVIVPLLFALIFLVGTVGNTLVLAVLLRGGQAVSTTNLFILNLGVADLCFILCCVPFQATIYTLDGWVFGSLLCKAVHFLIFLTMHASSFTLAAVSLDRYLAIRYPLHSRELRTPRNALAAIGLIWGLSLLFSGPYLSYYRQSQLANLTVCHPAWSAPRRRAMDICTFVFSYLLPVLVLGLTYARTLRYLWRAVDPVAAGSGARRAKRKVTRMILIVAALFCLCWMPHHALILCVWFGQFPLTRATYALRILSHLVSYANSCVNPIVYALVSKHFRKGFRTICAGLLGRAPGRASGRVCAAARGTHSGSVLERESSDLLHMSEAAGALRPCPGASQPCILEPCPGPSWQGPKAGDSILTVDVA
MRP reversal: reverses drug resistance mediated by MRP | H69AR cells + 2 uM doxorubicin, CellTiter-Glo, 72 h | differential viability (reversal), % at 10 µM | 0.04% of 85,000 active | AID 602;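 active = viability drop by adding the cancer drug above about 55%, with treated viability meeting a 40% cutoff, limit read from the data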;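 also: viability without doxorubicin minus viability with 2 µM doxorubicin for each compound; larger differential means the compound sensitizes cells more to doxorubicin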
GALR2 blocker: blocks the human galanin receptor 2; inhibition, % at 4 µM; 0.39% of 140,000 active; GALR2-expressing cells, antagonist mode;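 also: cells stimulated with galanin 1-16 at roughly its EC80; 0% = agonist challenge control and 100% = basal control without agonist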
S1P2 ag: activates the human S1P2 receptor | activation, % at 4.5 µM | AID 729 | S1P2-expressing cell line, agonist reporter read-out | 0.46% of 97,000 active | O95136; in the data active = activation above about 16%;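 also: 0% = vehicle low control and 100% = maximal reference agonist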
Target sequence (O95136 whole entry, looked up): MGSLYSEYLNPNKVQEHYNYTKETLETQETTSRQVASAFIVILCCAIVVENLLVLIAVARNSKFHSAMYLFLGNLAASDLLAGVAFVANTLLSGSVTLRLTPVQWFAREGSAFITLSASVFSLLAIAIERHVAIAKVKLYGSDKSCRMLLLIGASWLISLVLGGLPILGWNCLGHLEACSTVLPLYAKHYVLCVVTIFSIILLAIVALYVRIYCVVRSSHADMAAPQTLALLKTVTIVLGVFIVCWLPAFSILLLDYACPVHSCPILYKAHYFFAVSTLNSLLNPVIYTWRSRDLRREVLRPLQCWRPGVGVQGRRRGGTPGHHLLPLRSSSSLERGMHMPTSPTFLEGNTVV
S1P2 antag: S1P2 (human) receptor antagonism; cell-based S1P2 antagonist assay, inhibition at 5 uM; inhibition, % at 5 µM; O95136; AID 736; 0.21% of 97,000 active; in the data active = inhibition above about 45%;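 also: CRE beta-lactamase reporter cells expressing human S1P2 stimulated with S1P; 0% = agonist at EC80 alone and 100% = agonist plus reference antagonist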
GALR2 ant conf: GALR2 (human) antagonism confirmed; shares compounds with GALR2 blocker; GALR2-expressing cells, antagonist mode, inhibition; inhibition, % at 4 µM; 60% of 480 active;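 also: cells stimulated with galanin at about its EC80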
BLA inh counter: beta-lactamase inhibition, GALR2 counterscreen; shares compounds with GALR2 blocker; CHO NFAT-BLA reporter, beta-lactamase FRET, thapsigargin-stimulated; inhibition, % at 4.2 µM; 36% of 480 active; AID 867;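 active = inhibition above the mean inhibition across tested compounds plus 3 SD, cut at about 27% in these data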;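 also: 0% = 500 nM thapsigargin stimulated wells and 100% = unstimulated BSA only wells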
* marks the source's active call; other numbers are inactive results; . = not tested or not shown. Shown are actives, neighbours in structure and some others; about 1.8% of the full set was active somewhere. Rule as the data show it, unless noted: active = inhibition above about 27%; inactive = the rest.

SMILES	MRP1 act	GALR2 agonist	MRP reversal	GALR2 blocker	S1P2 ag	S1P2 antag	GALR2 ant conf	BLA inh counter
Cc1nc2ccc(NC(=O)c3cc(S(=O)(=O)N(C)c4ccccc4)ccc3Cl)cc2s1	-2.8	4.4	.	36.8*	.	.	31.2*	5.1
Cn1c(SCC(=O)Nc2cccc3ccccc23)nc(O)cc1=O	-1.4	0.8	.	-5.0	-2.3	6.1	.	.
Cc1ccccc1NC(=O)/C=C/c1ccc([N+](=O)[O-])s1	-6.7	0.7	.	34.0*	.	.	59.8*	62.4*
O=C1Nc2ccccc2/C1=N\c1sc2c(c1C(=O)Nc1ccccc1)CCCC2	-6.8	-4.3	4.2	28.7*	-8.1	-1.7	4.7	-4.8
O=C(O)CC12CSc3[nH]c(=O)sc3C1c1ccccc1OC2=O (stereo not drawn)	-2.6	-1.8	8.8	-4.9	-8.9	18.3	.	.
Cc1sc2ncnc(NCC3COc4ccccc4O3)c2c1C (stereo not drawn)	-0.1	-0.3	.	38.6*	.	.	45.6*	10.7
COc1cccc(Cn2c(NCc3ccco3)nc3c2c(=O)n(C)c(=O)n3C)c1	0.1	-0.9	4.6	27.5*	.	.	19.2	3.3
CCOC(=O)c1c(/N=C/c2cccc([N+](=O)[O-])c2O)sc(C)c1C	-3.3	-2.1	.	8.9	.	.	.	.
COc1ccc(-c2ccc3c(N)c(C(=O)c4cccc(OC)c4)sc3n2)cc1	-0.4	-2.7	.	29.4*	-7.6	17.7	20.3	23.3
C=CCSc1nc(-c2ccccc2)c(C#N)c(=O)[nH]1	1.0	0.0	13.4	1.4	-4.3	-5.9	.	.
COc1ccc(Cl)c(Cn2c(NCc3ccco3)nc3c2c(=O)n(C)c(=O)n3C)c1	-4.1	-2.9	-2.2	-1.9	2.7	23.5	.	.
COc1cc(/C=C(/C(=O)c2cccs2)c2nc3ccccc3[nH]2)cc(OC)c1O	-5.4	-3.1	-0.3	32.2*	-9.0	44.3	31.5*	34.5*
CC[C@@H]1C=C(C)C[C@H](C)C[C@H](OC)[C@H]2O[C@@](O)(C(=O)C(=O)N3CCCC[C@H]3C(=O)O[C@H](/C(C)=C/[C@@H]3CC[C@@H](O)[C@H](OC)C3)[C@H](C)[C@@H](O)CC1=O)[C@H](C)C[C@@H]2OC	-2.9	-1.1	.	101.1*	.	.	103.1*	103.6*
Cc1cccn2c(=O)c(C=Nc3ccccc3)c(NCCO)nc12	-1.7	-2.2	10.5	5.5	0.5	-4.1	.	.
C=CCn1cc(/C=N/Nc2nc3ccccc3[nH]2)c2ccccc21	-4.6	-0.7	.	28.1*	.	.	29.0*	10.8
O=C1/C(=C/c2ccc(N3CCOCC3)o2)SC(=Nc2ccccc2)N1CCc1c[nH]c2ccccc12	-5.4	1.8	.	27.5*	-7.8	67.5*	27.0*	43.2*
O=C(/C=C/c1ccccc1F)c1cccc([N+](=O)[O-])c1	-4.9	-0.5	.	-2.5	.	.	.	.
CC(C)OC(=O)CSc1nc2ccccc2s1	-0.7	-2.5	-13.0	33.7*	-3.5	-24.2	6.3	15.5
NC(=O)CSCc1nc2ccccc2s1	-1.5	-2.8	0.9	30.6*	-3.5	-15.6	5.0	2.5
CCN1/C(=C/c2ccc3cc(C)ccc3[n+]2CC)Sc2ccccc21	-4.3	-0.1	.	46.2*	.	.	47.5*	48.9*
CC1CCc2c(sc(N)c2C(=O)OC(C)C)C1 (stereo not drawn)	-0.1	-3.0	20.7	8.5	-7.1	-7.9	.	.
Cc1ccsc1/C=N/Nc1nc2ccccc2[nH]1	-1.3	-1.4	.	32.5*	.	.	38.4*	11.6
O=C(Cn1ncc(Cl)c(Cl)c1=O)N1CCN(S(=O)(=O)c2ccc3ccccc3c2)CC1	-5.7	-1.2	.	29.1*	.	.	55.8*	2.4
Cc1ccc(/C=C2/SC(=S)N(CC(=O)Nc3ncc(Cc4ccc(C)cc4)s3)C2=O)cc1	-2.2	-2.6	-2.5	-8.2	-2.5	-0.9	.	.
CCOc1ccc(NC(=O)CCN2CCN(S(=O)(=O)c3ccc(OC)cc3)CC2)cc1	-1.8	-2.0	-6.1	-2.2	-3.2	4.2	.	.
SMILES	MRP1 act	GALR2 agonist	MRP reversal	GALR2 blocker	S1P2 ag	S1P2 antag	GALR2 ant conf	BLA inh counter
CSc1cccc(NC(=O)CCCOc2ccc(Cl)cc2C)c1	-1.3	-0.5	.	-1.4	.	.	.	.
COc1ccc(/C=N/NC(=O)c2nc(-c3ccccc3)cc(-c3ccccc3)n2)cc1OC	-5.0	-2.8	.	-0.4	-12.5	29.2	.	.
COC(=O)c1sccc1-c1ccc(/C=N/OCc2c(Cl)cccc2Cl)o1	0.7	-1.8	.	1.3	-4.8	15.7	.	.
NC(=O)c1ccc(NC(=O)COC(=O)c2c3c(nc4ccccc24)/C(=C\c2cccs2)CCC3)cc1	-4.8	2.9	.	22.8	.	.	.	.
CCN(CC)c1ccc2cc(-c3nc(-c4ccc(OC)cc4)cs3)c(=O)oc2c1	1.1	-4.0	.	78.1*	.	.	75.3*	85.0*
COc1ccc(CCNc2c(C)c(C)nc3ncnn23)cc1	-4.5	-0.7	.	30.9*	-8.7	68.7*	39.2*	8.9
C(=N\Nc1nc2ccccc2[nH]1)/c1cccs1	-1.1	-2.6	.	28.8*	-4.4	15.0	26.6	12.6
Cc1c(C)n(C(=O)CN2CCN(c3ccccn3)CC2)c2ccccc12	-1.5	-0.4	-24.2	-6.0	-6.1	1.7	.	.
C[C@@H](C(=O)Nc1ccc2ccccc2c1)[C@H]1C[C@]1(C)[C@H](NP(=O)(c1ccccc1)c1ccccc1)c1ccccc1	-2.2	-1.8	.	5.8	.	.	.	.
O=C(CSc1n[nH]c(-c2ccco2)n1)Nc1sc2c(c1C(=O)Nc1ccccc1)CCCC2	-1.4	-1.1	3.5	-2.8	-3.2	-15.3	.	.
Cn1cnnc1SCC(=O)N1CCc2ccccc21	-0.9	-1.7	-10.5	-14.7	-4.2	-2.0	.	.
O=C(NCCSc1ccccc1)c1cncc(Br)c1	-1.8	0.8	1.9	-7.5	-1.0	-9.0	.	.
COc1nccnc1NS(=O)(=O)c1ccc(NS(=O)(=O)c2ccc(NC(C)=O)cc2)cc1	-1.6	0.0	-15.0	-3.2	-4.2	-20.0	.	.
CN(C)CCCN1C(=O)c2cccc3c([N+](=O)[O-])ccc(c23)C1=O	-4.9	0.8	.	56.4*	.	.	47.8*	30.6*
Cc1ccc(N=Cc2sc(O)c3ccccc23)cc1	-2.0	-1.9	.	27.8*	-8.0	38.1	32.4*	31.5*
CC(C)CNC(=O)COC(=O)c1c2c(nc3ccccc13)/C(=C/c1cccs1)CC2	-4.8	2.7	.	31.0*	.	.	38.2*	44.3*
CCCNC(=O)Cn1cnc([N+](=O)[O-])n1	-1.5	-1.0	.	14.0	.	.	.	.
CCOCCCN1CN(Cc2ccccc2)CNC1=S	0.7	0.1	.	-13.7	.	.	.	.
CCCCCOc1ccc(Br)cc1CSC(=N)N	-6.4	0.4	.	33.3*	.	.	37.7*	76.9*
COc1ccc(CC(=O)Nc2cccc(S(=O)(=O)N3CCCCCC3)c2)cc1OC	0.3	-0.8	.	27.6*	.	.	16.0	9.0
O=C(CCn1c(=O)[nH]c2ccsc2c1=O)N1CCN(c2cccc(Cl)c2)CC1	-2.9	-1.5	-22.2	0.4	-4.2	24.1	.	.
CCc1ccc(C(C)NC(=O)c2cc(C)oc2C)cc1 (stereo not drawn)	-2.6	-1.8	-7.5	-7.6	0.2	-15.3	.	.
COC(=O)Cn1c(=NC(=O)c2sc3ccccc3c2Cl)sc2cc(S(N)(=O)=O)ccc21	-2.9	0.0	.	0.9	.	.	.	.
CCN(CC)c1ccc(/C=N/Nc2nc3ccccc3[nH]2)cc1	-5.5	4.2	.	41.7*	.	.	35.1*	22.7
CC(=O)C1=C(c2ccc(Br)cc2)C(=O)c2ccccc2C1=O	-5.2	-1.7	.	35.4*	.	.	26.5	16.3
CC(/C=N/N1CCN(c2ccccc2)CC1)=C\c1ccccc1	-0.9	-1.2	.	-3.6	-5.0	-2.7	.	.

Assay outcomes: PubChem, several laboratories
